Experimental data as given in PubChem BioAssay AID1347414 (National Center for Advancing Translational Sciences (NCATS), 2020).
“And” between values parts separate entries of the source, which are not always exact repeats. Equal values may be shown once. Results filed as inconclusive are left out. The source made the active and inactive calls. The call rests on the fitted dose curve; in most records, active means well fitted inhibition curve with a large enough effect; inconclusive means small, poorly fitted or top-dose-only effect; inactive means no such curve, though single readings can be large or run the other way.

assay: qHTS to identify inhibitors of the type 1 interferon - major histocompatibility complex class I in skeletal muscle: Secondary screen by immunofluorescence; details: C25cl48 myoblasts, IFN-b induced HLA-ABC immunofluorescence, 24 h; series mostly up to 49.8 µM; further: nearly all actives have a fitted effect of over 70% in size
Excerpt: Assay Submitter (PI): Travis B. Kinder Ph.D. & James Inglese Ph.D. Assay Development and Screening Technology Laboratory (ADST) National Center for Advancing Translational Sciences (NCATS), Rockville, MD National Institute of Health (NIH), Bethesda, Maryland Idiopathic inflammatory myopathies, collectively referred to as myositis, are a group of rare autoimmune diseases characterized by skeletal muscle inflammation, weakness, and usually accompanied by systemic pathologies of the skin, lungs, or vasculature. Current immunosuppressive therapies and glucocorticoids are often not curative and are accompanied by harsh side effects, especially in children with juvenile myositis. We initiated a drug repurposing and development program to identify more targeted, less toxic therapeutics to treat myositis. Although its cause is not known, muscle from a subset of patients have an abundance of the inflammatory type 1 interferon (IFN) and a down-stream product major histocompatibility complex class I (MHC class I), which are both thought to contribute to damage and weakness. We conducted quantitative high throughput screening (qHTS) on 6,576 compounds (4,679 unique) through a series of cell-based assays to identify those that inhibit the IFN-stimulated expression of MHC class I in muscle precursor cells (myoblasts). The compound identification and evaluation strategy utilized a primary screen with reporter-tagged MHC class I in genome-engineered myoblasts, ATP content counter screen for viability, HLA-ABC immunofluorescence secondary screen, and HLA-B RT-qPCR tertiary screen. To verify activity of compounds identified by qHTS in HLA-B HiBit reporter cells, compounds were assayed by high throughput HLA-ABC immunofluorescence. Briefly, 216 compounds identified from primary and counter screening as inhibitory with minimal cytotoxicity were dispensed into black/clear bottom […] using acoustic dispensing in an 11-point, 1:3 titration with a high final concentration of 50 uM. Normal immortalized human myoblasts C25cl48 were added to the plates with 4.0 ng/ml human IFN-beta for 24 hours, fixed, stained by immunofluorescence for HLA-ABC protein, nuclei, and cell body, and analyzed by laser scanning cytometry as described by Auld et al., 2006. References: Auld DS, Johnson RL, Zhang Y, Veith H, Jadhav A, Yasgar A, Simeonov A, Zheng W, Martinez ED, Westwick JK, Austin CP, Inglese J. 2006. Fluorescent protein-based cellular assays analyzed by laser-scanning microplate cytometry in 1536-well plate format. Methods Enzymol 414:566-89. doi:10.1016/S0076-6879(06)14029-X
PROTOCOL TABLE (as described by Inglese et al., 2007) SEQUENCE No. (e.g., 1, 2, 3, etc.); […] (e.g., Cells, Incubation, Reagent, etc.); VALUE; DESCRIPTION 0; Compounds; 25 nl; Follow-up compounds dispensed at 25 nl/well with Labcyte Echo 655 acoustic dispenser in triplicate Aurora ChemLib 1536K black/clear bottom, low base, TC 1536-well plates (00019324). Also dispensed 25 nl/well DMSO control, ruxolitinib IFN-b inhibitor control titration, and digitonin cytotoxic control 1a; Cells; 5 uL; Multidrop Combi (Thermo Scientific) to seed 125 cells/well into eight plates in 5 ul/well of iHSKM growth medium (GM) without dexamethasone into columns 1+2. Add metal lids with gas-exchange holes 1b; Cells; 5 uL; Multidrop Combi (Thermo Scientific) to seed 125 cells/well into eight plates in 5 ul/well of iHSKM GM without dexamethasone + 4 ng/ml IFN-b into columns 3 - 48. […]
Potency means the concentration at half of the fitted maximal effect.

Row | Structure (SMILES) | Potency
1 | Cc1[nH]ncc1-c1cc2nc([C@@H]3CC4CCN3CC4)[nH]c(=O)c2s1 | 3640 nM (active)
2 | CC1(C)CC[C@]2(NC(=O)C(C)(F)F)CC[C@]3(C)[C@H](C(=O)C=C4[C@@]5(C)C=C(C#N)C(=O)C(C)(C)[C@@H]5CC[C@]43C)[C@@H]2C1 | 3240 nM (active)
3 | C/C(=C\c1csc(C)n1)[C@@H]1C[C@@H]2O[C@]2(C)CCC[C@H](C)[C@H](O)[C@@H](C)C(=O)C(C)(C)[C@@H](O)CC(=O)O1 | inactive
4 | O=c1[nH]c2ccc(Cl)cc2c(N[C@@H]2CN3CCC2CC3)c1-c1nc2ccccc2[nH]1 | 1620 nM (active)
5 | COc1cccc2c1C(=O)c1c(O)c3c(c(O)c1C2=O)C[C@@](O)(C(=O)CO)CC3OC1CC(N2CCOC(OC)C2)C(O)C(C)O1 (stereo not given in full) | 57.6 nM (active)
6 | CC(C)[C@]12O[C@H]1[C@@H]1O[C@]13[C@]1(O[C@H]1C[C@H]1C4=C(CC[C@@]13C)C(=O)OC4)[C@@H]2O | 91.4 nM (active)
7 | C[C@@H]1O[C@@H](O[C@@H]2C=C3CC[C@@H]4[C@H](CC[C@]5(C)[C@@H](c6ccc(=O)oc6)CC[C@]45O)[C@@]3(C)CC2)[C@H](O)[C@H](O)[C@H]1O | 36.4 nM (active)
8 | Cc1[nH]nc2ccc(-c3cncc(OC[C@@H](N)Cc4c[nH]c5ccccc45)c3)cc12 | 230 nM (active)
9 | CC[C@@]1(O)C(=O)OCc2c1cc1n(c2=O)Cc2cc3ccccc3nc2-1 | 1.62 µM (active) and 2.05 µM (active)
10 | C/C1=C/C[C@@H](/C(C)=C/c2csc(C)n2)OC(=O)C[C@H](O)C(C)(C)C(=O)[C@H](C)[C@@H](O)[C@@H](C)CCC1 | inactive
11 | C[C@@H]1O[C@@H](O[C@H]2C[C@@H](O)[C@]3(CO)[C@H]4[C@H](O)C[C@]5(C)[C@@H](C6=CC(=O)OC6)CC[C@]5(O)[C@@H]4CC[C@]3(O)C2)[C@H](O)[C@H](O)[C@H]1O | 64.7 nM (active)
12 | CC1=C(O)C(=O)C=C2C1=CC=C1[C@@]2(C)CC[C@@]2(C)[C@@H]3C[C@](C)(C(=O)O)CC[C@]3(C)CC[C@]12C | 1150 nM (active)
13 | CC(C)[C@]12O[C@H]1[C@@H]1O[C@@]13[C@@]1(C)CCC4=C(COC4=O)[C@@H]1C[C@@H]1O[C@@]13C2=O | 162 nM (active)
14 | CC(C)(C)c1cc(C=C(C#N)C#N)cc(C(C)(C)C)c1O | inactive
15 | O=C1/C(=C\c2ccccc2)C[C@@]2(O)[C@H]3Cc4ccc(O)c5c4[C@@]2(CCN3CC2CC2)[C@H]1O5 | 2290 nM (active)
16 | Cc1sc2c(c1C)C(c1ccc(Cl)cc1)=N[C@@H](CC(N)=O)c1nnc(C)n1-2 | 162 nM (active)
17 | COC(=O)[C@@]12OC[C@]34[C@H]([C@@H](O)[C@@H]1O)[C@@]1(C)CC(=O)C(O)=C(C)[C@@H]1C[C@H]3OC(=O)[C@H](OC(=O)/C=C(\C)C(C)C)[C@@H]24 | 36.4 nM (active)
18 | CC(=O)OC[C@H]1O[C@@H]([S-])[C@H](OC(C)=O)[C@@H](OC(C)=O)[C@@H]1OC(C)=O.CC[PH+](CC)CC.[Au] | 576 nM (active)
19 | O=[N+]([O-])/C=C/c1ccc2c(c1)OCO2 | 18200 nM (active)
20 | COC(=O)[C@]12CCC(C)(C)C[C@H]1[C@H]1C(=O)C=C3[C@@]4(C)C=C(C#N)C(=O)C(C)(C)[C@@H]4CC[C@@]3(C)[C@]1(C)CC2 | 3640 nM (active)
